We go through seven compounds from PubChem BioAssay (NCATS).

Values without a mark were called inactive. Records with an inconclusive call do not appear. Calls of active or inactive are those of the source. Calls come from the whole dose curve; as a rule, active = well fitted curve in the direction sought with a large enough effect; inconclusive = small, poorly fitted or top-dose-only effect, or another doubt; inactive = no such curve, though single readings can be large; an effect the other way counts as inactive or inconclusive.

For assay [1], the system named is Zika virus NS2B-NS3 protease (linked construct). The experiment in a line: Primary screen NINDS Rhodamine qHTS for Zika virus inhibitors (AID 1347160). Note: nearly all actives have a fitted effect of over 55% in size. In a few lines: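 Each compound, titrated, sat 15 min with 25 nM linked protease before 1.5 microM Rhodamine110 substrate went in. Fluorescence gain over the next 15 min, in pH 8.0 Tris with Tween 20, gave Hill-fitted curves.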
(qHTS replaces the single test concentration by a dilution series.)

The target of assay [2] is Calcium and integrin-binding protein 1 (Homo sapiens) (UniProt Q99828). The experiment in a line: Primary qHTS for Identification of Calcium Integrin Binding Protein 1 (CIB1) Competitor (AID 1508620).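 Note: GST tagged CIB1 binding a fluorescein labelled alphaIIb integrin peptide tracer; top concentration of the series differs between compounds; % is set by controls: 0 for no effect and ±100 for the full control effect.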 The essentials: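 CIB1-GST (1 uM final) and compound incubated 15 min at room temperature before adding FITC-alphaIIb peptide tracer (100 nM final). Competition for binding read by fluorescence polarization (ex 480, em 540) after another 15 min at room temperature.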
Calcium and integrin-binding protein 1 (Homo sapiens), sequence (Q99828 whole entry, looked up): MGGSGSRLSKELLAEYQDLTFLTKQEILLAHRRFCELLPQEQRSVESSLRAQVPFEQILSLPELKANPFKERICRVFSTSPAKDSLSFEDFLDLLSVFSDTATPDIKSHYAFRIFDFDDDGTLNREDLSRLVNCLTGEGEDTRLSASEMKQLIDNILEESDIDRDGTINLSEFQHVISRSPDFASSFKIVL

The target of assay [3] is Glutathione peroxidase 1 (Homo sapiens) (UniProt P07203). The assay can be described thus: Primary qHTS Assay for Inhibitors of Recombinant Selenoprotein Glutathione Peroxidase 1 (GPX1) (AID 1845191). For activity, negative = inhibition: % is set by controls: 0 for no effect and ±100 for the full control effect. Note: nearly all actives have a fitted effect of over 65% in size. The essentials: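 NADPH consumption tracked by fluorescence at 340/450 nm between t=0 and t=15 min, room temperature. Final mix: 10 nM GPX1, 100 nM glutathione reductase, 1 mM GSH, 0.5 mM NADPH, 0.5 mM cumene hydroperoxide, 0.01% BSA; 30 min compound–enzyme preincubation.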
Glutathione peroxidase 1 (Homo sapiens), sequence (P07203 whole entry, looked up): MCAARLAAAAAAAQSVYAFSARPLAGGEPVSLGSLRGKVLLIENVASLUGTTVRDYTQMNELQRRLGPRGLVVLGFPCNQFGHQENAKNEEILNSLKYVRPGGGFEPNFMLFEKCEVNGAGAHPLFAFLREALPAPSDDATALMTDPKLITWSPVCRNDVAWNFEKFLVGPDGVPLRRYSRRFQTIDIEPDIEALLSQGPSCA

The target in assay [4] is Phospholipid hydroperoxide glutathione peroxidase GPX4 (Homo sapiens) (UniProt P36969). The assay can be described thus: Primary qHTS Assay for Inhibitors of Recombinant Selenoprotein Glutathione Peroxidase 4 (GPX4) (AID 1845192). Note: nearly all actives have a fitted effect of over 65% in size. In a few lines: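 NADPH consumption followed by fluorescence at 340/450 nm, t=0 and after 15 min at room temperature. Reaction started with cumene hydroperoxide (0.5 mM final) after 30 min compound–GPX4 preincubation; final 200 nM GPX4, 100 nM GR, 1 mM GSH, 0.5 mM NADPH.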
Phospholipid hydroperoxide glutathione peroxidase GPX4 (Homo sapiens), sequence (P36969 whole entry, looked up): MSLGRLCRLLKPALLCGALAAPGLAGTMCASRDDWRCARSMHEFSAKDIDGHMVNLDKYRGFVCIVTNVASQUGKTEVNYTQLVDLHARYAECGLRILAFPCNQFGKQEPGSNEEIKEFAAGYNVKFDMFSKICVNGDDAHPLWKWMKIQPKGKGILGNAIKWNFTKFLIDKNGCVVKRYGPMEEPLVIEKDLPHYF

For assay [5], the target named is Luciferin 4-monooxygenase (Photinus pyralis) (UniProt P08659). The assay can be described thus: Primary firefly luciferase (FLuc) qHTS assay for identification of artifact compounds. (AID 1845220). Note: nearly all actives have a fitted effect of over 60% in size. To be noted: outcome: dose series up to 54.1 µM unless noted. The essentials:
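Cell-free, 1536-well qHTS. Buffer pH 7.6 with 0.01% Tween-20 and 0.05% BSA; 10 uM D-luciferin, 10 uM ATP; 10 nM P. pyralis luciferase; luminescence after 5 min.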

Assay [6] is described as follows: Primary fluorescence-based thiol-reactive (MSTI) qHTS assay for identification of artifact compounds. (AID 1845221).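 Note: thiol-reactive compounds lower the probe fluorescence signal; nearly all actives have a fitted effect of over 65% in size.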 The essentials:
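MSTI probe at 4 uM final in 2% DMSO/PBS pH 7.4; compounds, 1 h at room temperature in dark. Fluorescence Ex/Em 525/598 nm, normalised to Acetyl-MSTI and MSTI, fitted to 4-parameter Hill.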

The subject of assay [7] is Nanoluciferase (engineered Oplophorus gracilirostris luciferase). The experiment in a line: Primary Nanoluciferase (NLuc) qHTS assay for identification of artifact compounds. (AID 1845222).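 Note: 0% = DMSO and -100% = no enzyme.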 In a few lines: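 Compounds are pinned into diluted (1:55) conditioned medium of NLuc-expressing S16 cells and held 15 min at room temperature protected from light. Nano-Glo substrate follows, and luminescence is read 5 min later.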

Another assay deals with NIH3T3. The experiment in a line: Cytotoxic Profiling of Annotated Libraries Using Quantitative High-Throughput Screening (AID 1296008). For max response: % is set by controls: 0 for no effect and ±100 for the full control effect. Note: nearly all actives have a fitted effect of over 60% in size. Note: potency is the fitted concentration of half-maximal effect. To be noted: Five cell lines viability, CellTiter-Glo ATP luminescence, 48-72 h; max response: active compounds read low. In a few lines: (§1)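 Cytotoxicity was measured as CellTiter-Glo ATP luminescence, read after 10 min at room temperature. Compound treatment of the cells lasted 48 or 72 hr at 37 degrees Celsius in a qHTS format.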
(In general: ATP-based viability assays read luminescence as a measure of living cells.)

In another assay the test system is CAOV3. The assay can be described thus: Primary qHTS to identify gynecologic anti-cancer compounds using libraries of approved drugs and bioactive compounds (AID 1345084). Note: % is set by controls: 0 for no effect and ±100 for the full control effect; nearly all actives have a fitted effect of over 55% in size. To be noted: Gynecologic cancer cell panel viability, ATPlite luminescence, 48 h; series mostly up to 57.5 µM. In a few lines: (§2)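 Cells, 1,000 per well, plated 16 h, then exposed 48 h at 37 C to compounds. Viability by ATPlite luminescence after 15 min at room temperature.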

Another assay deals with CASKI. The assay is described as above. The conditions noted are these: Gynecologic cancer cell panel viability, ATPlite luminescence, 48 h; series mostly up to 57.5 µM. In a few lines: as §2
Another assay concerns Es-2. The assay is described as above. The conditions noted are these: Gynecologic cancer cell panel viability, ATPlite luminescence, 48 h; series mostly up to 57.5 µM. The essentials:
as §2

For a further assay, the system named is JEG-3. The description is as above. The conditions noted are these: Gynecologic cancer cell panel viability, ATPlite luminescence, 48 h; series mostly up to 57.5 µM. In a few lines: as §2
The next assay concerns Tov-21-G. Described as above. To be noted: Gynecologic cancer cell panel viability, ATPlite luminescence, 48 h; series mostly up to 57.5 µM. The essentials: as §2
The subject of the next assay is Tov112D. Described as above. To be noted: Gynecologic cancer cell panel viability, ATPlite luminescence, 48 h; series mostly up to 57.5 µM. The essentials: as §2
Assay [8] has as its system Zika virus NS2B-NS3 protease (unlinked complex). The assay can be described thus: Primary screen GU Rhodamine qHTS for Zika virus inhibitors: Unlinked NS2B-NS3 protease assay (AID 1347159). Note: % is set by controls: 0 for no effect and ±100 for the full control effect; nearly all actives have a fitted effect of over 60% in size. The essentials: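 In dose–response format, inhibition of unlinked protease (25 nM) was measured with 1.5 microM bis-peptide Rhodamine110 substrate. Aprotinin served as the intraplate control.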

For a further assay, the system named is Hek293T. The experiment in a line: Primary qHTS to identify gynecologic anti-cancer compounds using libraries of approved drugs and bioactive compounds (AID 1345084). Note: % is set by controls: 0 for no effect and ±100 for the full control effect; nearly all actives have a fitted effect of over 55% in size. To be noted: Gynecologic cancer cell panel viability, ATPlite luminescence, 48 h, control line for the selectivity index; series mostly up to 57.5 µM. The essentials:
as §2

For another assay, the system named is PA-1. Described as above. To be noted: Gynecologic cancer cell panel viability, ATPlite luminescence, 48 h; series mostly up to 57.5 µM. In a few lines: as §2
A further assay concerns CRL-7250. The assay can be described thus: Cytotoxic Profiling of Annotated Libraries Using Quantitative High-Throughput Screening (AID 1296008). For max response: % is set by controls: 0 for no effect and ±100 for the full control effect. Note: nearly all actives have a fitted effect of over 60% in size. Note: potency is the fitted concentration of half-maximal effect. The conditions noted are these: Five cell lines viability, CellTiter-Glo ATP luminescence, 48-72 h; max response: active compounds read low. In a few lines: as §1
A further assay concerns C33A. The experiment in a line: Primary qHTS to identify gynecologic anti-cancer compounds using libraries of approved drugs and bioactive compounds (AID 1345084). Note: % is set by controls: 0 for no effect and ±100 for the full control effect; nearly all actives have a fitted effect of over 55% in size. The conditions noted are these: Gynecologic cancer cell panel viability, ATPlite luminescence, 48 h; series mostly up to 57.5 µM. In a few lines: as §2
Another assay has as its system OV90. The description is as above. To be noted: Gynecologic cancer cell panel viability, ATPlite luminescence, 48 h; series mostly up to 57.5 µM. In a few lines:
as §2

In the case of `CC[C@@H]1/C=C/C=C/C[C@H](C)C(O)[C@](C)(O)C(=O)[C@H](C)C(O)[C@H](C)C(=O)[C@H](C)[C@@H](O)[C@H](C)/C=C/C(=O)O[C@H]2[C@@H](C)[C@@H](CC1)O[C@]1(O[C@H](C[C@H](C)O)[C@H](C)CC1=O)[C@@H]2C` (stereo partly specified), the Potency result in [1], in assay [2], in assay [3] and in [4] was “inactive” throughout. Further, the outcome in [5] was “inactive [at 11.6 µM]”. In addition, the activity change, negative = thiol reactive in assay [6] is -8.56% [at 11.5 µM]. In assay [7], the activity, negative = inhibition is -0.681% [at 11.6 µM]. Moreover, the max response with NIH3T3 was -27%. For the same compound, the activity change, negative = cytotoxicity is -25.5% [at 11.6 µM] in the assay on CAOV3; -1.41% [at 11.6 µM] in the assay on CASKI; -1.68% [at 11.6 µM] with Es-2; 22.8% [at 11.6 µM] in the assay on JEG-3; 25.5% [at 11.6 µM] in the assay on Tov-21-G; -13.7% [at 11.6 µM] with Tov112D.
Regarding `CN1CN(c2ccccc2)C2(CCN(CCCC(=O)c3ccc(F)cc3)CC2)C1=O`, the Potency result in [8], in assay [1], in assay [2], in assay [3], in [4] and in assay [6] was “inactive” in each case. Moreover, the Potency result (in [7]; with CAOV3; in the assay with CASKI; in the assay on Es-2; in the assay on Hek293T; with JEG-3) was “inactive” each time. Besides, the Potency entry in the assay with PA-1, with Tov-21-G and with Tov112D was “inactive” throughout. Moreover, the result in [5] was inactive.
On to `C=C(CO)[C@@]12O[C@@H]1[C@@]1(C)C(=CC2=O)CC[C@@H](O)[C@@H]1C`, for which the Potency entry in [8], in assay [1], in assay [2], in assay [3], in assay [4] and in assay [6] was “inactive” each time. The Potency entry (in assay [7]; in the assay with CASKI; in the assay on JEG-3) was “inactive” throughout. Besides, the result in assay [5] was inactive. Further, the Potency with NIH3T3 was 7.31 µM (active).
With `C[C@H]1CCC[C@H](O)CCC/C=C/c2cc(O)cc(O)c2C(=O)O1`, the Potency result (in assay [1]; in [2]; in assay [3]; in [6]; in assay [7]; in the assay with C33A) was “inactive” throughout. The Potency entry in the assay with CAOV3, with CASKI, with Es-2, in the assay with Hek293T, in the assay with JEG-3 and with OV90 was “inactive” throughout. Further, the Potency entry with PA-1, in the assay with Tov-21-G and in the assay with Tov112D was “inactive” each time. Besides, the outcome (in assay [5]; in the assay on CRL-7250; in the assay on NIH3T3) was inactive.
Turning to `Cc1ncc(OC[C@@]2(c3cccc(F)c3)C[C@H]2C(=O)Nc2ccc(F)cn2)c(C)n1`, the Potency result in assay [2], in assay [3] and in assay [4] was “inactive” in each case. Further, the call with NIH3T3 was inactive.
On to `C[C@H]1CN(CC[C@H](O)C2CCCCC2)CC[C@@]1(C)c1cccc(O)c1`, for which the Potency result in assay [8], in assay [1], in assay [2], in assay [3], in assay [4] and in assay [6] was “inactive” in each case. For the same compound, the Potency result (in assay [7]; with C33A; with CAOV3; in the assay with CASKI; in the assay with Es-2; in the assay with Hek293T) was “inactive” each time. The Potency result with JEG-3, in the assay on OV90, in the assay on PA-1, in the assay with Tov-21-G and with Tov112D was “inactive” each time. Besides, in assay [5], the outcome was inactive. In addition, the results for the max response in the assay with CRL-7250 and in the assay with NIH3T3 were 4.91% and -4.6%, respectively.
For `CC(=O)NCCCOc1ccc(C(=O)N2CCC(N3C(=O)CCc4ccccc43)CC2)cc1`, the Potency entry in assay [8], in assay [1], in assay [2], in assay [3], in assay [4] and in assay [6] was “inactive” each time. Also, the Potency result (in assay [7]; with C33A; with CASKI; with Es-2; in the assay with Hek293T; in the assay on JEG-3) was “inactive” throughout. Further, the Potency entry in the assay with OV90, with PA-1, with Tov-21-G and in the assay on Tov112D was “inactive” in each case. In addition, the max response in the assay with CRL-7250 is 0.176%; with NIH3T3, -14%.
